Records with an inconclusive call do not appear. Calls of active or inactive are those of the source. Unless noted, calls come from the whole dose curve; as a rule, active = well fitted curve in the direction sought with a large enough effect; inconclusive = small, poorly fitted or top-dose-only effect, or another doubt; inactive = no such curve, though single readings can be large; an effect the other way counts as inactive or inconclusive.

This note sets out measurements from PubChem BioAssay (NCATS).

The nature of assay [1]: Cytometric Cell-Based qHTS for Inhibitors of the mTORC1 Signaling Pathway in MEF (Tsc2-/-, p53-/-) Cells (AID 2660). Note: potency is the fitted concentration of half-maximal effect. The essentials: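 Cells are plated, treated with compound for 24 hrs at 37 degree Celsius, then fixed, blocked and immunostained for phospho-rpS6 Ser235/236. Propidium iodide counterstain follows. Per-well % positive cells is derived from the PI-normalized phospho-S6 signal.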
(In general: qHTS replaces the single test concentration by a dilution series.)

Assay [2] can be described thus: High Content Imaging Cell-Based qHTS for Inhibitors of the mTORC1 Signaling Pathway in MEF (Tsc2-/-, p53-/-) Cells (AID 2666).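 Note: percent of cells scored positive for phospho-rpS6 Ser235/236 immunostaining by imaging.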 Note: potency is the fitted concentration of half-maximal effect. The essentials:
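Phospho-rpS6 (Ser235/236) immunofluorescence, normalized and scored as % positive cells using rapamycin and DMSO controls, was read in empty-vector Tsc2-/-, p53-/- MEFs after 24 h compound exposure at 37 C; propidium iodide counted cells.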

Assay [3] can be described thus: High Content Imaging Cell-Based qHTS for Inhibitors of the mTORC1 Signaling Pathway in MEF Cells (AID 2667). Note: potency is the fitted concentration of half-maximal effect. In outline: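 WT MEFs (Tsc2-/-, p53-/- re-expressing Tsc2), in DMEM + 10% FBS, were treated with compound for 24 h at 37 C. Cells were then fixed and stained for phospho-rpS6 Ser235/236 with propidium iodide as cell count. Values are % positive cells, with thresholds set against rapamycin-treated cells.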

The nature of assay [4]: Cytometry Cell-Based qHTS for Inhibitors of the mTORC1 Signaling Pathway in MEF cells (AID 2668).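 Note: Tsc2-/- p53-/- mouse embryonic fibroblasts stably re-expressing wild-type Tsc2; percent cells positive for phospho-rpS6 Ser235/236 relative to propidium iodide stain; series mostly up to about 38 µM.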 The essentials: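 MEFs (Tsc2-/-, p53-/- stably expressing WT Tsc2) treated 24 h at 37 degree Celsius, fixed, stained with Alexa-488 anti-phospho-rpS6 Ser235/236 and propidium iodide; Acumen laser scanning. Reported as % positive cells, phospho-S6 normalized to PI.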
A short description of assay [5]: Validation screen for inhibitors of Lassa infection (AID 463096; calls by dose curve; note: potency is the fitted concentration of half-maximal effect).
The nature of assay [6]: Validation screen for small molecules that induce DNA re-replication in MCF 10A normal breast cells (AID 463097). Note: nearly all actives have a fitted effect of over 60% in size. The essentials:
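MCF 10A cells exposed to compound 48 hr at 37 C, 5% CO2, then Hoechst-stained 40 min. Laser-scanning imaging of nuclear DNA content (405 nm ex, 500-530 nm em); re-replication scored as rise in nuclei with elevated fluorescence intensity.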

Assay [7] has as its target Ubiquitin carboxyl-terminal hydrolase 2 (Homo sapiens) (UniProt O75604). Kind of assay: qHTS Validation Assay for Inhibitors of Ubiquitin-specific Protease USP2a Using CHOP2 as the Reporter (AID 463106). The essentials:
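USP2 core (10 nM final) was preincubated with compound 30 min at RT in pH 8.0 Tris/CaCl2/beta-ME/CHAPS buffer. Ub-CHOP2 and reporter substrate (25 nM final each) were then added, with fluorescence (Ex 485/Em 531) read after 60 min. Data were normalized to NEM full inhibition and fitted to concentration-response curves.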

Assay [8] addresses DNA polymerase III PolC-type (Bacillus subtilis (strain 168)) (UniProt P13267). Nature of the assay: qHTS Validation Assay for the Inhibitors of DNA Replication in Gram-Positive Bacteria (AID 485295). Note: potency is the fitted concentration of half-maximal effect. The essentials: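 Reconstituted B. subtilis Pol III holoenzyme (PolC, beta clamp, SSB, primase) preincubated with compound, then M13Gori single-stranded circular template with dNTPs/NTPs added; room temperature reaction. Stopped with EDTA/PicoGreen; dsDNA fluorescence read, EDTA as full-inhibition control.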

Assay [9] addresses Tumor susceptibility gene 101 protein (Homo sapiens) (UniProt Q99816). Nature of the assay: qHTS Validation Assay for Iinhibitors of HIV-1 Budding by Blocking the Interaction of PTAP/TSG101 (AID 485342; calls by dose curve). In outline: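 Tsg101 binding domain (10 uM) with FITC-labeled PTAP peptide (50 nM) in HEPES pH 7.5 buffer, 20 min at r.t. with compounds. Binding measured by fluorescence polarization.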

The nature of assay [10]: qHTS Validation Assay to Find Inhibitors of Chronic Active B-Cell Receptor Signaling (AID 485345; active = well fitted curve in the direction sought with a large enough effect in the main read-out, with a control signal flat, not every such curve was filed as active). In outline:
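TMD8 ABC-DLBCL cells stably carrying doxycycline-inducible IkappaBalpha–green luciferase fusion plus unfused red luciferase; compounds 46 uM to 3 nM, 4 h at 37C with doxycycline. Corrected green/red luminescence ratio normalized to 10 uM MG-132 and basal cell wells; curves fitted.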

Tumor susceptibility gene 101 protein (Homo sapiens), sequence (Q99816 whole entry, looked up, the tested form may be a part): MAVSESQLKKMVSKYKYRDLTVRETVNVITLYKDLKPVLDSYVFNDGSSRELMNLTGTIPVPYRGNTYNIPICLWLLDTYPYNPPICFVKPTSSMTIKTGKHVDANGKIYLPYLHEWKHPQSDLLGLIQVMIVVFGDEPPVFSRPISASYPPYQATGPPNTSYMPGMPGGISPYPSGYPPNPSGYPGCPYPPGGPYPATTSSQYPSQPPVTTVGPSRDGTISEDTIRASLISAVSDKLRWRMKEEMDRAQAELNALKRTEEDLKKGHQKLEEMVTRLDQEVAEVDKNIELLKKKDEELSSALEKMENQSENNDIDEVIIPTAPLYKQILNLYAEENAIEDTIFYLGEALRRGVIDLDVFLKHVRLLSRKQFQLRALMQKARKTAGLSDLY
Ubiquitin carboxyl-terminal hydrolase 2 (Homo sapiens), sequence (O75604 whole entry, looked up): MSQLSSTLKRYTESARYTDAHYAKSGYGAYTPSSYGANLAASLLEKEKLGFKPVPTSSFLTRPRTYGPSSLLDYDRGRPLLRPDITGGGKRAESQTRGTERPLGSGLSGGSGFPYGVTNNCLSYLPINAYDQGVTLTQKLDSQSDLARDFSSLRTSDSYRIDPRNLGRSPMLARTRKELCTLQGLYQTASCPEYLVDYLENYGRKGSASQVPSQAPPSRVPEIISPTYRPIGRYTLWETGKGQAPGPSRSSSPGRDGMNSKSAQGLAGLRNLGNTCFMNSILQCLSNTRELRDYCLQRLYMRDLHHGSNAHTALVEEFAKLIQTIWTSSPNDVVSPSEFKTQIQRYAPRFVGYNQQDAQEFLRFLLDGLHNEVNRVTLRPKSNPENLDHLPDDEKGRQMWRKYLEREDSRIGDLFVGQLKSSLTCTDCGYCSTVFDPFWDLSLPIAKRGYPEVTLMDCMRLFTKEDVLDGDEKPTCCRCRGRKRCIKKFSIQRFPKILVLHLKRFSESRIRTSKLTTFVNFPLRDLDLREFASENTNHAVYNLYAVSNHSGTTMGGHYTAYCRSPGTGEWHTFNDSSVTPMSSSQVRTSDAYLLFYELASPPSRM
DNA polymerase III PolC-type (Bacillus subtilis (strain 168)), sequence (P13267 whole entry, looked up): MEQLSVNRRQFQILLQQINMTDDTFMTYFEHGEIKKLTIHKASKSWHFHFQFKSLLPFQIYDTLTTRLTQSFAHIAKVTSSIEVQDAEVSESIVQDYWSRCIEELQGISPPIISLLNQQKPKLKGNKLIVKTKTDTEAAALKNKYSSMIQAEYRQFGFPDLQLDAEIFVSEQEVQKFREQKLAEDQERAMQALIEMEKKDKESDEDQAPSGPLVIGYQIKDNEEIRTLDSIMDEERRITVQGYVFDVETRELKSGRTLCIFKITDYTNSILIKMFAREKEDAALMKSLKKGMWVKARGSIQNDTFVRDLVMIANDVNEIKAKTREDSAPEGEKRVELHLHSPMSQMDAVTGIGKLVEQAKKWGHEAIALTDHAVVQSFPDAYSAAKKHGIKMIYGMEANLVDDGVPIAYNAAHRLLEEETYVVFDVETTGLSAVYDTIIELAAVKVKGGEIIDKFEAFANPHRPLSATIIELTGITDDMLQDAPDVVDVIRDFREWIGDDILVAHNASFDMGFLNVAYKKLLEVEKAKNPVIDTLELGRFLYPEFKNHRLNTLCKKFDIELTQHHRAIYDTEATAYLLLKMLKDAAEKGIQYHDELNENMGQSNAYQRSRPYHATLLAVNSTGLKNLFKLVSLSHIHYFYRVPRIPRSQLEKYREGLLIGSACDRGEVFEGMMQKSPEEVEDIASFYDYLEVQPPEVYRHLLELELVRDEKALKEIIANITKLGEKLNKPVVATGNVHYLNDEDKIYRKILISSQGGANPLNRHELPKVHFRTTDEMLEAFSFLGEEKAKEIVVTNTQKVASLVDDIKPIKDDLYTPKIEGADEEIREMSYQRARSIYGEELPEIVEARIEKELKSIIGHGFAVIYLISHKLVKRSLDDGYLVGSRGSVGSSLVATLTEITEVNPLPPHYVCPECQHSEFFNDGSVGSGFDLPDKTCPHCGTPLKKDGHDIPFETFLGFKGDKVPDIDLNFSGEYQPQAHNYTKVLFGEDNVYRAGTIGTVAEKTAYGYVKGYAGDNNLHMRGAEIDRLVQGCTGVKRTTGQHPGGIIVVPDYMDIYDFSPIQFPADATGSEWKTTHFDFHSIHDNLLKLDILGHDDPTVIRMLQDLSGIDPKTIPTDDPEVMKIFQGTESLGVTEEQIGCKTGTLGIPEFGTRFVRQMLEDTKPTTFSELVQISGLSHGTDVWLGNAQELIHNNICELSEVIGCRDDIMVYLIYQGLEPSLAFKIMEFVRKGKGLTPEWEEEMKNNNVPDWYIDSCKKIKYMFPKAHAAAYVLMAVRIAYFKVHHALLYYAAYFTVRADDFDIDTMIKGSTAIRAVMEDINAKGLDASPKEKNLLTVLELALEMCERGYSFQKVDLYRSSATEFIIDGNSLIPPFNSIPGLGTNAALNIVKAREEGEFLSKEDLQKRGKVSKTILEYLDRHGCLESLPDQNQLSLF

On to `CCCN(CCC)[C@@H]1CCc2ccc(O)cc2C1`, for which the Potency result in assay [1], in [2], in assay [3], in [4], in assay [5] and in [6] was “inactive” each time. The Potency entry in [7] and in assay [8] was “inactive” each time. Besides, the outcome in [9] and in assay [10] was inactive.

For the compound `O=C(O)CC[N+](=O)[O-]`, the Potency entry in assay [1], in assay [2], in assay [3], in assay [5], in assay [6] and in assay [7] was “inactive” throughout. Moreover, the Potency result in assay [8] is “inactive”. The call in assay [9] and in assay [10] was inactive.

In the case of `CCCCc1ccc(C(=O)O)nc1`, the Potency entry in assay [1], in assay [2], in assay [3], in assay [5], in assay [6] and in assay [7] was “inactive” in each case. In [8], the Potency entry is “inactive”. For the same compound, the result in [10] was inactive.

`Cc1nccc2c1[nH]c1ccccc12`: the Potency entry in assay [1], in assay [2], in assay [3], in [5], in assay [6] and in assay [7] was “inactive” in each case. Also, the Potency result in assay [8] is “inactive”.

With `CC[C@@H](C(N)=O)N1CCCC1=O`, the Potency entry in assay [1], in assay [2], in [3], in [4], in assay [7] and in assay [8] was “inactive” each time. The compound was called inactive in assay [10].

For the compound `C=CCN1CC[C@]23CCCCC2[C@H]1Cc1ccc(O)cc13` (some centres not stated), the Potency entry in [1], in assay [2], in assay [3], in assay [5], in [6] and in [7] was “inactive” throughout. For the same compound, the Potency result in assay [8] is “inactive”. The result in assay [10] was inactive.

As for `CNCCc1c[nH]c2ccc(O)cc12`, the Potency result in assay [1], in assay [2], in assay [3], in assay [5], in assay [6] and in [7] was “inactive” each time. Further, the Potency entry in [8] was “inactive”. Further, the compound was called inactive in [9] and in assay [10].

Consider `C[N+]1(C)C2CCC1CC(OC(=O)C(CO)c1ccccc1)C2` (configuration not stated), for which the Potency result in [1], in assay [2], in [3], in [5], in assay [6] and in assay [7] was “inactive” in each case. Also, the Potency entry in assay [8] was “inactive”. For the same compound, the outcome in assay [9] and in [10] was inactive.

As for `NC(CP(=O)(O)O)C(=O)O` (configuration not stated), the Potency entry in assay [1], in assay [2], in [3], in [5], in assay [6] and in [7] was “inactive” each time. In addition, the Potency result in assay [8] is “inactive”. The compound was called inactive in [10].

Turning to `C[C@]12N[C@H](Cc3ccccc31)c1ccccc12`, the Potency result in assay [1], in assay [2], in assay [3], in assay [4], in assay [5] and in [6] was “inactive” each time. Also, the Potency result in assay [7] and in [8] was “inactive” throughout. The compound was called inactive in assay [10].

On to `NC(N)=NOCCC(N)C(=O)O` (configuration not stated), for which the Potency entry in assay [1], in assay [2], in assay [3], in assay [5], in assay [6] and in [7] was “inactive” in each case. In addition, the Potency entry in [8] is “inactive”. Further, the compound was classed as inactive in assay [10].

For the compound `C[C@]12CCC3C(CC[C@H]4C[C@H](O)CC[C@]34C)C1CC[C@@H]2C(=O)CO` (some centres not stated), the Potency entry in [1], in assay [2], in assay [3], in assay [5], in [6] and in [7] was “inactive” throughout. In addition, the Potency result in assay [8] was “inactive”.

As for `NC(CCP(=O)(O)O)C(=O)O` (configuration not stated), the Potency entry in [1], in assay [2], in [3], in [5], in [6] and in [7] was “inactive” throughout. Besides, the Potency entry in [8] is “inactive”. For the same compound, in assay [10], the outcome was inactive.

With `CC1=NN=C(c2ccc(N)cc2)c2cc3c(cc2C1)OCO3`, the Potency entry in [1], in [2], in [3], in assay [5], in [6] and in assay [7] was “inactive” in each case. In addition, the Potency result in assay [8] was “inactive”. For the same compound, the compound was classed as inactive in assay [10].

With `C#CCOC(=O)C1=CCCN(C)C1`, the Potency entry in assay [1], in [2], in [3], in [4], in [5] and in assay [6] was “inactive” throughout. In addition, the Potency result in [7] and in assay [8] was “inactive” in each case. Besides, the outcome in assay [10] was inactive.

`CC(C)c1ccc2c(c1)c(SC(C)(C)C)c(CC(C)(C)C(=O)O)n2Cc1ccc(Cl)cc1`: in [5], the Potency result is “inactive”.

`CC(C[N+](C)(C)C)OC(N)=O` (configuration not stated): the Potency entry in [5] was “inactive”.

With `NCCS`, in [5], the Potency result was “inactive”.

With `C[C@@H](N)C1CCC(C(=O)Nc2ccncc2)CC1` (some centres not stated), the Potency entry in assay [5] was “inactive”.

As for `CN1C2CCC1CC(OC(=O)c1cc(Cl)cc(Cl)c1)C2` (configuration not stated), the Potency entry in assay [1], in assay [2], in [3], in assay [5], in [7] and in assay [8] was “inactive” in each case. In assay [9], the compound was called inactive.

As to `CNCCc1ccc(O)c(O)c1`, the Potency result in assay [1], in [2], in [3], in [5], in assay [7] and in [8] was “inactive” each time. Besides, the result in assay [9] and in [10] was inactive.

Take `CC1=C(/C=C/C(C)=C/C=C/C(C)=C/C(=O)O)C(C)(C)CCC1`: the Potency result in assay [5] was “inactive”.

On to `C[N+](C)(C)CC(=O)O`, for which the Potency result in assay [5] and in assay [6] was “inactive” throughout.

`C/C=C(/C)C(=O)O[C@H]1C(C)=C2[C@H]([C@@H]1OC(=O)CCCCCCC)[C@@](C)(OC(C)=O)C[C@H](OC(=O)CCC)[C@@]1(O)[C@H]2OC(=O)[C@@]1(C)O`: the results for the Potency in assay [2] and in [3] were 0.0261 µM (active) and 0.0037 µM (active), respectively. In [7], the Potency result is “inactive”.

As to `Cn1cnc(CCN)c1`, the Potency result in assay [1], in [2], in assay [3], in assay [5], in [6] and in assay [7] was “inactive” throughout. In assay [8], the Potency entry is “inactive”. Also, the compound was called inactive in [10].

With `CCc1c(C)[nH]c2c1C(=O)C(CN1CCOCC1)CC2` (configuration not stated), the Potency entry in [5] was “inactive”.

In the case of `CC(C)Oc1cccnc1N(C)C1CCN(Cc2ccccc2)CC1`, the Potency entry in assay [1], in [2], in assay [3], in [5], in assay [7] and in [8] was “inactive” in each case. For the same compound, in [10], the compound was called inactive.

Regarding `CC[C@@]1(O)C(=O)OCc2c1cc1n(c2=O)Cc2cc3ccccc3nc2-1`, the Potency entry in [1], in assay [2], in [7] and in [8] was “inactive” each time. Besides, the Potency in assay [3] is 0.104 µM (active).

For `CCN1CCc2nc(N)oc2CC1`, in assay [5], the Potency result is “inactive”.

On to `COc1ccc2c(c[n+](C)c3c4cc5c(cc4ccc23)OCO5)c1OC`, for which the Potency entry in assay [2], in [3], in assay [4] and in assay [7] was “inactive” throughout. Moreover, the Potency was 10 µM (active) in assay [5] and 26.7 µM (active) in assay [8]. The compound was classed as inactive in [9].

Regarding `CC(C)(Sc1ccc(CCN(CCCCC2CCCCC2)C(=O)NC2CCCCC2)cc1)C(=O)O`, the Potency entry in [5] is “inactive”.

As for `NCCCC(N)(C(=O)O)C(F)F` (configuration not stated), the Potency entry in assay [5] was “inactive”.

Turning to `CN[C@@H](C)[C@H](O)c1ccccc1`, in assay [5], the Potency was 10 µM (active).

Regarding `CC(C)C[C@H](NC(=O)[C@@H](O)[C@H](N)Cc1ccccc1)C(=O)O`, the Potency result in assay [5] is “inactive”.

For the compound `CC(=O)Oc1ccccc1C(=O)O`, the Potency entry in [5] is “inactive”.

In the case of `CCn1cc(C(=O)O)c(=O)c2cc3c(cc21)OCO3`, in [5], the Potency result is “inactive”.

In the case of `Cc1c(C(=O)c2cccc3ccccc23)c2cccc3c2n1[C@H](CN1CCOCC1)CO3`, the Potency result in assay [2], in [5], in assay [7] and in assay [8] was “inactive” each time. The Potency in assay [3] was 18.5 µM (active).

On to `CN[C@@H]1C[C@@H](c2ccc(Cl)c(Cl)c2)c2ccccc21`, for which the Potency in assay [1] was 18.5 µM (active). Besides, the Potency entry in assay [7] and in assay [8] was “inactive” each time.
